Measured values published in article PMC7819943, “Rice protein-binding microarrays: a tool to detect cis-acting elements near promoter regions in rice”.
In all, about 39,000 sequences were measured (“fluorescence intensity (a.u.)”: median about 4,300, highest 2% from about 39,000 on). This excerpt belongs to a sample that is enriched for the highest values.

target: T1, OsSMF1 (Oryza sativa, UniProt Q6ZLB0 1-436); assay: protein-binding microarray (RPBM); PBS, 2% BSA, 51.3 ng/ul salmon testes DNA, 50 uM zinc acetate, 200 nM TF, 25 C, 1 h; high values mean tight binding; settings: protein: recombinant; tags: N-terminal polyhistidine and DsRed monomer fusion (pET32a); chain copies: 2; label: CyDye5-dUTP incorporated in the synthesized complementary strand; 3' TTTTT single-stranded linker to array surface; dsDNA, one strand shown
T1 sequence: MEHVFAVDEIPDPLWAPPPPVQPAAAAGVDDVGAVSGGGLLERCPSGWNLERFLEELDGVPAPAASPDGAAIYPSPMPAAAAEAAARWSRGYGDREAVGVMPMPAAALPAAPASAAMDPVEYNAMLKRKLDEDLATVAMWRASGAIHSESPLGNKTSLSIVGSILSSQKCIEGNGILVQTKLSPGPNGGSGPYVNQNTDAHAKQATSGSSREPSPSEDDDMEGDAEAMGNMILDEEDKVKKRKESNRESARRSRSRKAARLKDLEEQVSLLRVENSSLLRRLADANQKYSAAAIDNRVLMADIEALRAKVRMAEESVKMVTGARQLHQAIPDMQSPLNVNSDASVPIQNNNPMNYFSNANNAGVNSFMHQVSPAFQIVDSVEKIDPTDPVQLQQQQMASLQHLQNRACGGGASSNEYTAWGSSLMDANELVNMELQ
How it was run: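 Transcription factors were each fused at the N-terminus to a polyhistidine tag plus DsRed and expressed in E. coli BL21-CodonPlus before Ni–NTA purification. Binding to a double-stranded custom Agilent array was carried out with 200 nM protein at 25 °C for 1 h in PBS, 2% BSA, salmon testes DNA and 50 µM zinc acetate. The binding signal is per-feature fluorescence intensity, in arbitrary units, on an Axon 4000B scanner.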

Sequence | binding signal
GCCGTGCCGTGCCGTGCCGGCCCGCGGGCTCGGCCAGCGGCGGAGTCACCTAGTGCAG | 30700 fluorescence intensity (a.u.)
AGCCAAAGCATTTGCCATCCGATGAGGGCGTACTATTAAACGGAGTCACCTAGTGCAG | 28000 fluorescence intensity (a.u.)
TATCAAATTATAGCGCAATTAGGCTCAAAAGATTCAGATTCGGAGTCACCTAGTGCAG | 26600 fluorescence intensity (a.u.)
CTCTGTTCACTCCACCAAACTCCTTCGATTGATCAAATGACGGAGTCACCTAGTGCAG | 47200 fluorescence intensity (a.u.)
AGATGGCGGCGGCGGCGCAGATCCGGCCTCCACGCGCGCACGGAGTCACCTAGTGCAG | 3940 fluorescence intensity (a.u.)
TCAGCTCAGCAAATTAGGATGTTTCATTAGTTAGAACAAACGGAGTCACCTAGTGCAG | 51600 fluorescence intensity (a.u.)
ATGGTGGTTGTGTCTTATATTTTGGAATGGAGGGACTTATCGGAGTCACCTAGTGCAG | 21300 fluorescence intensity (a.u.)
AAGGTGATAGGGTCTCAAGTACGTCATTATGAATGTAAATCGGAGTCACCTAGTGCAG | 3910 fluorescence intensity (a.u.)
TTCGCTAACGCCGCGCGTCACGTAGACACGTACTACTAGCCGGAGTCACCTAGTGCAG | 49600 fluorescence intensity (a.u.)
CCCAGCCCACAAAGGAAGCGAGATCACAATTTCTGGGCCGCGGAGTCACCTAGTGCAG | 3400 fluorescence intensity (a.u.)
GGTGGGGACCACCAGGACGGACGTGTAGGGCCTCCTGAAGCGGAGTCACCTAGTGCAG | 4270 fluorescence intensity (a.u.)
AATCAGATGATCGGTGCTGCAGCCATCATTGAAGCCTGTGCGGAGTCACCTAGTGCAG | 3400 fluorescence intensity (a.u.)
AAGAAAATCTCCTGTCTCAGTCTCCTCCGCTCCTTGCGCCCGGAGTCACCTAGTGCAG | 54400 fluorescence intensity (a.u.)
CTGTTGCCTACTCCCTCCTCAATCCTGCAGAAGTTTCTGACGGAGTCACCTAGTGCAG | 3240 fluorescence intensity (a.u.)
CTCCTCTCCTCCCTCCTCGACTTCTCCGCTTTCTCCGCCTCGGAGTCACCTAGTGCAG | 3230 fluorescence intensity (a.u.)
TGGCTATACTATTGAACTTGCTCTCGTGGGACCCACATACCGGAGTCACCTAGTGCAG | 3680 fluorescence intensity (a.u.)
TCTGCCGCCGGCCGCGGCGAGGGATGGCATTGGCGTGGCGCGGAGTCACCTAGTGCAG | 3550 fluorescence intensity (a.u.)
TCCATTGCATATAATTCAATTCATCGAAATCATGACATTTCGGAGTCACCTAGTGCAG | 46400 fluorescence intensity (a.u.)
GGATTGGCGACTCGACGTTGACAACATGACATATGAGGTACGGAGTCACCTAGTGCAG | 4210 fluorescence intensity (a.u.)
TGCTGAGTGAGTGATGAGTGTGCGAATGTGTGATCGATCGCGGAGTCACCTAGTGCAG | 3860 fluorescence intensity (a.u.)
GATGAGATGAGGGAGATACCATCAGACTTGCACCAGATGGCGGAGTCACCTAGTGCAG | 3660 fluorescence intensity (a.u.)

Sequence | binding signal
ATACCATATGAGCAAATACGCAGGAATCAGTACTGTATTTCGGAGTCACCTAGTGCAG | 39500 fluorescence intensity (a.u.)
ACCTCTTGCTGCTGCTCATTCTGATGTCATTCAAAGAGATCGGAGTCACCTAGTGCAG | 4480 fluorescence intensity (a.u.)
AGCACACATACTAGTACTATATGACAAGTCCACGGAGAGCCGGAGTCACCTAGTGCAG | 3760 fluorescence intensity (a.u.)
TTGGACAAATCATTTGGCAAAATTTCAAAGTTTTGAATCTCGGAGTCACCTAGTGCAG | 28600 fluorescence intensity (a.u.)
AGTGCTTTATCACACAGAATCAATACCCAAGAAGCATATGCGGAGTCACCTAGTGCAG | 41000 fluorescence intensity (a.u.)
GTGTGGGGATAAACAGAGGTAGAGACATGTGTCAGATGACCGGAGTCACCTAGTGCAG | 3150 fluorescence intensity (a.u.)
CGTAAGCGCCACGTTAATGCCACGTGGGGCGAAGACCTAGCGGAGTCACCTAGTGCAG | 15100 fluorescence intensity (a.u.)
GCTGGTTTGATTAGATCTTCATCCCACGTGGCATTGACGTCGGAGTCACCTAGTGCAG | 25100 fluorescence intensity (a.u.)
CCTTTTCCGCTTTAAAACACCACACAGTGACACACACACCCGGAGTCACCTAGTGCAG | 5500 fluorescence intensity (a.u.)
AGTTTCCGAGAGCGAGCGAGAGAGAGAGAGAGAGAGAGAGCGGAGTCACCTAGTGCAG | 3220 fluorescence intensity (a.u.)
AGTCTCTAACTAAACACCATATATCTCTATTAATTACTACCGGAGTCACCTAGTGCAG | 16000 fluorescence intensity (a.u.)
TTGATTGAAATTGGAGATGATGTGACTGAAAAGTTGTGTGCGGAGTCACCTAGTGCAG | 4220 fluorescence intensity (a.u.)
GGACACCCGCTCCGCGTCGCGCGCACGCTAGAAGAACTCCCGGAGTCACCTAGTGCAG | 3140 fluorescence intensity (a.u.)
TGCGATTTTAGACGATTATCGTGCGATTATCACGGTTATCCGGAGTCACCTAGTGCAG | 3360 fluorescence intensity (a.u.)
GAAAGCTAGAAGAGAAATTGACCTGGATTGAGTTTTGTGCCGGAGTCACCTAGTGCAG | 4170 fluorescence intensity (a.u.)
TGCATCACACGTACACATCTATCCATCGATCCAGTCCGCCCGGAGTCACCTAGTGCAG | 4610 fluorescence intensity (a.u.)
TAAGCTAACCTTGTACTAAGATGTGACACATCCAAGTACACGGAGTCACCTAGTGCAG | 3630 fluorescence intensity (a.u.)
TTGTAGAAGTTGAATTTGGTTTTACATATTTGTGGAGTGACGGAGTCACCTAGTGCAG | 61600 fluorescence intensity (a.u.)
ATGATGAGTAGGAGTTTGTGCAGGTGGACGGCGGTGGTGGCGGAGTCACCTAGTGCAG | 3180 fluorescence intensity (a.u.)
CGCCACCGTCACCGACCGCGCGCGCACGCACGCACACTCCCGGAGTCACCTAGTGCAG | 3390 fluorescence intensity (a.u.)
CCATGGCGGGGTGTATTGTTGTTGTATTTGGGGTTCTGGTCGGAGTCACCTAGTGCAG | 3630 fluorescence intensity (a.u.)
